Unmarked numbers belong to inactive results. Some of the results follow. The source made the active and inactive calls.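 Rule for the calls, unless noted: active = mean inhibition above 46.5%, the solvent-only control mean plus 3 SD; inactive = the rest.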
How the values were obtained:
[1] = tested on: transactivating tegument protein VP16 (Human herpesvirus 1); assay: VP16 transactivation reporter inhibitors, counter-screen for SRC2 inhibitor project, cell-based, luminescence, single concentration (AID 652007; in the data active = inhibition above about 36%); conditions: cell-based VP16 transactivation luciferase reporter, at 8.9 µM, active compounds read high
[2] = molecular target: Nuclear receptor coactivator 2 (Homo sapiens) (UniProt Q15596); assay: SRC2 coactivator transcriptional activity inhibitors, confirmation, cell-based, luminescence, HEK293, triplicate (AID 652008); conditions: HEK293 GAL4-SRC2 luciferase reporter, at 8.9 µM, active compounds read high;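 note: 0% = DMSO-treated cells and 100% = Gossypol at 36 µM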
[3] = compounds interfering with TAMRA-BSA probe, counter-screen for TCR-CD3 interaction inhibitor project, biochemical, fluorescence, TAMRA-labeled BSA (AID 652035; in the data active = inhibition above about 23%;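 note: 0% = buffer low control and 100% = reference high control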); conditions: TAMRA-labeled BSA probe fluorescence counterscreen; at 9.4 µM; active compounds read high
[4] = tested on: T-cell receptor (TCR)-CD3 interaction, human; assay: TCR-CD3 interaction inhibitors, retest, confirmation, biochemical, fluorescence, TAMRA-labeled TCR probe (AID 652036; in the data active = inhibition above about 19%); conditions: TAMRA-labeled TCR probe fluorescence binding assay; at 9.4 µM; active compounds read high

Sequence of Nuclear receptor coactivator 2 (Homo sapiens) (Q15596 whole entry, looked up, the tested form may be a part): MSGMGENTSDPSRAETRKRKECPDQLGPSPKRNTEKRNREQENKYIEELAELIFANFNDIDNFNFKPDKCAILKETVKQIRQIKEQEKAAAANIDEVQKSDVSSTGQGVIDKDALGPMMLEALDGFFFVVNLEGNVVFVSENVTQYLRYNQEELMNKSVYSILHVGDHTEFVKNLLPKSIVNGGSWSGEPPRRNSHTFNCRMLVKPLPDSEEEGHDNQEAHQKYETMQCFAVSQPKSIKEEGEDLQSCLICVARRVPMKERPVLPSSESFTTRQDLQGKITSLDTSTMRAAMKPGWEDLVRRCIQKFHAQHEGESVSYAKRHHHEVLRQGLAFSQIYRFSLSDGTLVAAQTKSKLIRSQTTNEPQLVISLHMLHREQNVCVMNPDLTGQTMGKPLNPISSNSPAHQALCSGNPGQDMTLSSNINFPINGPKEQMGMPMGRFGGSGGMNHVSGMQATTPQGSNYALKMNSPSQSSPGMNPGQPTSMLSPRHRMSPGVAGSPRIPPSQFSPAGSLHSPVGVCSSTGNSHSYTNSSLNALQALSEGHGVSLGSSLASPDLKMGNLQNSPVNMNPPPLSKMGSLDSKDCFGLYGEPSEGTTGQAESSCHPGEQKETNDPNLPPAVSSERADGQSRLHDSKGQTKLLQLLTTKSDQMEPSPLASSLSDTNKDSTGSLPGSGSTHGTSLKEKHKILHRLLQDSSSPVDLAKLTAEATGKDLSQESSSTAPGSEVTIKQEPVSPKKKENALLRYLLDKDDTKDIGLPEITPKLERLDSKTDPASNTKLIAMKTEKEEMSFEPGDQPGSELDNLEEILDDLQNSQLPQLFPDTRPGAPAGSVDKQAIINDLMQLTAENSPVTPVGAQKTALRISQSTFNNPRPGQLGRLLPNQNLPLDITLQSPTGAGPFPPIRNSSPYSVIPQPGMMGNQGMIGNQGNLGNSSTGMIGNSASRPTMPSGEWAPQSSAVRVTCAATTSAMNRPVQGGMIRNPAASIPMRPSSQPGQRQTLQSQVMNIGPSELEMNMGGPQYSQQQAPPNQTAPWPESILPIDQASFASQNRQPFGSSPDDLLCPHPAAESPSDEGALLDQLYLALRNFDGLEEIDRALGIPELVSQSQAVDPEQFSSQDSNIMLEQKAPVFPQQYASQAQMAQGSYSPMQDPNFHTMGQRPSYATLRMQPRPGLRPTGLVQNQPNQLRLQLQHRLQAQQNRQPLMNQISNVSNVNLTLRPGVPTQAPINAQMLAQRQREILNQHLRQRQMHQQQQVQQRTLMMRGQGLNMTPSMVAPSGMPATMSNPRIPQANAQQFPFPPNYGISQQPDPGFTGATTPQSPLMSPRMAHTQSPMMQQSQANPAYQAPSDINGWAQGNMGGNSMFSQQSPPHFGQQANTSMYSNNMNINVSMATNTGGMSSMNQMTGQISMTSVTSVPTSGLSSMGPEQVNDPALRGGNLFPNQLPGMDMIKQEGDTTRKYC

Row | SMILES | inhibition [1] | inhibition [2] | inhibition [3] | inhibition [4]
1 | COc1ccc(S(=O)(=O)Nc2ccc(C)cn2)cc1 | -11.7% | -15.4% |  | 
2 | CCS(=O)(=O)c1cc([N+](=O)[O-])c(Sc2ccccc2NC(C)=O)s1 | -21% | -26.1% |  | 
3 | COc1ccc(CNn2c(-c3cccs3)nc3ccccc3c2=O)cc1OC | -9.43% | 33.2% |  | 
4 | NCCOc1ccc(C2CCCCC2)cc1 | -53.7% | 23% |  | 
5 | COc1ccc(-c2ncncc2-c2csc(C)n2)c(O)c1 | -10.8% | -21.2% |  | 
6 | CN(C)c1ccc(C(C[N+](=O)[O-])c2c(N)n(C)c(=O)n(C)c2=O)c(F)c1C#N (stereo unspecified) | 6.34% | 6.89% |  | 
7 | CC1(C(=O)NS(=O)(=O)Cc2ccccc2C(F)(F)F)CCN1C(=O)c1ccco1 (stereo unspecified) | 0.06% | -19.7% |  | 
8 | CCS(=O)(=O)c1ncc(Cl)c(C(=O)Nc2ccc(C)cc2)n1 | 1.43% | 0.68% |  | 
9 | CCCCN1C[C@@H](COCc2ccccc2)Oc2cc(F)ccc2S1(=O)=O | -1.24% | 11.9% |  | 
10 | Cc1cc(C(=O)COc2cccnc2[N+](=O)[O-])c(C)n1-c1ccccc1F | -54.6% | 62.7% (active) |  | 
11 | CCN(CC)Cc1nc2c(c(=O)[nH]1)C(CC)(CC)Cc1ccccc1-2 | -14.9% | 6.86% |  | 
12 | COc1ccccc1N(CC(=O)N/N=C(\C)c1ccccc1O)S(=O)(=O)c1ccc(C)cc1 | 12.9% | 25.4% | -17.6% | 14.3%
